Screening results from PubChem BioAssay.
Only a selection was taken, and hits are over-represented in it overall.
HT1080-NT tox: qHTS for induction of synthetic lethality in tumor cells producing 2HG: qHTS for the HT-1080-NT fibrosarcoma cell line; HT-1080-NT fibrosarcoma viability, CellTiter-Glo ATP luminescence, 48 h; Potency, µM (highest dose often 46.1 µM), inactives show top-dose activity, negative = less viability, usual class: cytotoxic; 1.6% of 360,000 active; AID 686970, 2013;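 further: NT is the 2HG producing partner of a matched IDH1 knockdown line; potency means the concentration at half of the fitted maximal effect; 0% = DMSO-treated cells and -100% = media-only wells without cells; nearly all actives have a fitted effect of over 55% in size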
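750 cells/well, RPMI + 5% FBS; 2 h settle, compound pin-transfer, 48 h at 37 degrees C. CellTiter-Glo 10 min RT, luminescence. Normalized to DMSO and media-only wells.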
IL1B secr inh: qHTS for Inhibitors of Inflammasome Signaling: IL-1-beta AlphaLISA Primary Screen | AID 743279, 2014 | THP-1 LPS/ATP IL-1B secretion, AlphaLISA, 16 h; stronger effect = lower value | 4.7% of 360,000 active | activity change, % at 57.5 µM; in the data active means activity change below about -50%; inconclusive means mostly about -30% to -49%
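THP-1 cells pretreated 1 hr with compounds (up to 57.5 uM final), then stimulated with LPS (250 ng/mL final) plus ATP (1.25 mM final); secreted IL-1B measured by AlphaLISA after 16 hr, decreased signal indicating inhibition.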
HT1080 IDH1KD tx: qHTS for induction of synthetic lethality in tumor cells producing 2HG: qHTS for the HT-1080-IDH1KD cell line | HT-1080 IDH1 knockdown viability, ATP luminescence, 48 h | Potency, µM (highest dose often 46.1 µM), without a hit: at the highest dose activity, negative = toxicity, most hits filed as cytotoxic | 2% of 360,000 active;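 further: potency means the concentration at half of the fitted maximal effect; 0% = DMSO wells and -100% = cell-free medium wells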
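After a 2 h attachment period, IDH1KD HT-1080 cells took pin-transferred compound for 48 h at 37 °C; ATP-based luminescence after 10 min room-temperature reagent incubation reported viability.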
ALOX12 inh: Primary qHTS assay for inhibitors of human arachidonate 12S-lipoxygenase (ALOX12): Round 2. Polyunsaturated fatty acid lipoxygenase ALOX12 (Homo sapiens), P18054. purified 12hLO, xylenol orange hydroperoxide absorbance. Potency, µM (top dose mostly 108 µM), inactives show at the top dose activity change, negative = inhibition, most hits filed as inhibitors. 1.1% of 580,000 active. AID 1671190, 2021; further: potency means the concentration at half of the fitted maximal effect
Target sequence (P18054 whole entry, looked up): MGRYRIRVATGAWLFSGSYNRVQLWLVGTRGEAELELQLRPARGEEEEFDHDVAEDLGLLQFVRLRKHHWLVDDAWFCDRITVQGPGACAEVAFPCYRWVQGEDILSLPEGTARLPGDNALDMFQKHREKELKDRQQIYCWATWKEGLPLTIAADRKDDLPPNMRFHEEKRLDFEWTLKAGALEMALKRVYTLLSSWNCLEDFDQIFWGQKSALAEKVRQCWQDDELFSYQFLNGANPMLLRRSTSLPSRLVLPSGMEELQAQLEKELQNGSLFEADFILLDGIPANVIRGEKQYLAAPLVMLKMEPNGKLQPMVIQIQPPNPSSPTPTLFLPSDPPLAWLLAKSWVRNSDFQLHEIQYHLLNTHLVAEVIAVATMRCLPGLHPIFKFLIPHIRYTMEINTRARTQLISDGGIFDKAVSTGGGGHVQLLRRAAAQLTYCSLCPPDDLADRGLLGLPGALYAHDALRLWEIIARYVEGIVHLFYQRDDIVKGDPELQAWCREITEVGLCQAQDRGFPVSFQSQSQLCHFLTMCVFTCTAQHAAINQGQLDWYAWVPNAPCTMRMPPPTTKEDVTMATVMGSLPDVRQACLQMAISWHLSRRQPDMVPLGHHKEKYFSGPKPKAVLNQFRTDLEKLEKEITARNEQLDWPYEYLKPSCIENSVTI
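Purified human 12hLO (150 nM final) in 25 mM Hepes, 0.01% Triton X-100, pH 7.0 was preincubated 15 min at room temperature with compound. Then 40 uM arachidonic acid was added, 30 min. Hydroperoxide was read by Fe-XO absorbance ratio 573/405 nm.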
DT40 TDP1 no CPT: qHTS for Inhibitors of human tyrosyl-DNA phosphodiesterase 1 (TDP1): qHTS in cells in absence of CPT | DT40 Tdp1-/- hTDP1 cells, no CPT, ATP luminescence, 48 h | Potency, µM (top dose mostly 46.2 µM), inactives show top-dose activity change, negative = growth inhibition, hits mostly inhibitors | 15% of 420,000 active | AID 686978, 2013; further: potency means the concentration at half of the fitted maximal effect; nearly all actives have a fitted effect of over 55% in size
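Stably hTDP1-transfected Tdp1-null chicken DT40 cells were treated with library compounds minus camptothecin and grown for at least 48 hr at 37 °C, after which cellular ATP was quantified by luminescence.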
TDP1 cell CPT: qHTS for Inhibitors of human tyrosyl-DNA phosphodiesterase 1 (TDP1): qHTS in cells in presence of CPT. chicken DT40 Tdp1-/-;hTDP1 cells + 20 nM CPT, ATP luminescence, 48 h. Potency, µM (series often up to 46.2 µM), without a hit: at the top dose activity change, negative = growth inhibition, most hits filed as inhibitors. 12% of 420,000 active; further: potency means the concentration at half of the fitted maximal effect; nearly all actives have a fitted effect of over 55% in size
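Chicken DT40 Tdp1-/- cells stably complemented with human TDP1 were seeded at 400 cells/well in medium containing 20 nM camptothecin, exposed to pin-transferred compounds, and grown at 37 °C for at least 48 hr. Viability was read as ATP luminescence.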
* hit, by the source's call; [ ] = remark or other dose. Unless noted, the call rests on the fitted dose curve; in most records, active means well fitted curve in the direction sought with a large enough effect; inconclusive means small, poorly fitted or top-dose-only effect, or another doubt; inactive means no such curve, though single readings can be large; an effect the other way counts as inactive or inconclusive. Unless noted, on the % scale 0 is the no-effect control and ±100 the full control effect.

CCCc1ccc(S(=O)(=O)N2CCC(c3nnc(-c4cccc(C)c4)o3)CC2)cc1 was read as ALOX12 inh 1.1%, DT40 TDP1 no CPT 4.61µM* and TDP1 cell CPT 5.17µM*.
For COc1cc(C)nc(N(Cc2ccccc2)S(=O)(=O)c2ccccc2)n1 the results were HT1080-NT tox -5.0%, IL1B secr inh -14.8, HT1080 IDH1KD tx -9.6%, ALOX12 inh 21.0%, DT40 TDP1 no CPT inconclusive and TDP1 cell CPT inconclusive.
CC(=O)Oc1cc2c3c(c1)/C(=C1/SC(=S)NC1=O)C(=O)N3C(C)(C)C=C2C was read as HT1080-NT tox -21.8%, IL1B secr inh 19.0, HT1080 IDH1KD tx -12.0%, ALOX12 inh 34.6%, DT40 TDP1 no CPT -24.3% and TDP1 cell CPT -11.1%.
For O=C(c1cc2ccccc2oc1=O)N(c1ccc(Cl)cc1)C1C=CS(=O)(=O)C1 (configuration not stated) the results were HT1080-NT tox 7.7%, IL1B secr inh 0.0, HT1080 IDH1KD tx 9.6%, ALOX12 inh -19.9%, DT40 TDP1 no CPT inconclusive and TDP1 cell CPT 16.4µM*.
Cc1ccc(OCC(O)Cn2c(=N)n(CCN3CCOCC3)c3ccccc32)cc1 (configuration not stated) was read as HT1080-NT tox -20.9%, IL1B secr inh inconclusive, HT1080 IDH1KD tx -13.4%, ALOX12 inh 0.0%, DT40 TDP1 no CPT 23.1µM* and TDP1 cell CPT inconclusive.
For COc1cc(C(=O)N[C@H](C(=O)NC2CCCCCC2)C(C)C)cc(OC)c1OC the results were HT1080-NT tox 2.4%, IL1B secr inh 25.1, HT1080 IDH1KD tx -2.5%, ALOX12 inh -13.3%, DT40 TDP1 no CPT -25.1% and TDP1 cell CPT -8.8%.
Screening Cc1ccccc1-n1c(SCc2cccc(F)c2)nc2[nH]ncc2c1=O returned HT1080-NT tox inconclusive, IL1B secr inh -74.1*, HT1080 IDH1KD tx inconclusive, ALOX12 inh -20.1%, DT40 TDP1 no CPT inconclusive and TDP1 cell CPT inconclusive.
Screening COc1cc(NC(=O)N2C[C@@H](F)C[C@H]2C(=O)N2CCCCC2)cc(OC)c1 returned ALOX12 inh 22.0%.
`O=c1[nH]c(=O)n(Cc2ccc(Oc3ccccc3)cc2)cc1Br` gave ALOX12 inh -6.0%.
For O=C(c1ccc(N2CC[C@H](O)C2)nc1)N1CCC(Oc2cccnc2)CC1 the results were ALOX12 inh 15.3%.
CC(C)c1nnc(NC(=O)C(Sc2ccccc2)c2ccccc2)s1 (configuration not stated) was read as ALOX12 inh 23.8%.
NC(=S)N/N=C/c1ccc(Br)o1 was read as HT1080-NT tox 1.6%, IL1B secr inh -11.3, HT1080 IDH1KD tx 0.5%, ALOX12 inh -12.0%, DT40 TDP1 no CPT -15.4% and TDP1 cell CPT -19.5%.
`COc1ccc(-c2ccc(CCC(=O)O)n2-c2ccccc2OC)cc1` gave HT1080-NT tox 18.4µM*, IL1B secr inh 81.9, HT1080 IDH1KD tx 16.4µM*, ALOX12 inh inconclusive, DT40 TDP1 no CPT 23.1µM* and TDP1 cell CPT inconclusive.
O=C(Nc1nc2ccccc2[nH]1)c1ccccc1F was read as HT1080-NT tox 4.61µM*, IL1B secr inh 1.1, HT1080 IDH1KD tx 5.8µM*, ALOX12 inh 7.4%, DT40 TDP1 no CPT 11.6µM* and TDP1 cell CPT inconclusive.
Cc1c(C(=O)Nc2ccc(Cc3ccncc3)cc2)cccc1[N+](=O)[O-] was read as HT1080-NT tox inconclusive, IL1B secr inh -50.1*, HT1080 IDH1KD tx inconclusive, ALOX12 inh 18.9%, DT40 TDP1 no CPT inconclusive and TDP1 cell CPT inconclusive.
NS(=O)(=O)c1ccc(CCNc2ncnc3sccc23)cc1 was read as HT1080-NT tox -9.6%, IL1B secr inh 8.5, HT1080 IDH1KD tx inconclusive, ALOX12 inh 2.1%, DT40 TDP1 no CPT 5.8µM* and TDP1 cell CPT 7.31µM*.
Screening Cn1ccc2cc(S(=O)(=O)N3CCCC(C(=O)NCc4ccc(F)cc4)C3)ccc21 (configuration not stated) returned ALOX12 inh -23.9%, DT40 TDP1 no CPT inconclusive and TDP1 cell CPT inconclusive.
Cc1ccc(C(C)C)c(OCCn2cc(C(=O)c3ccco3)c3ccccc32)c1 was read as ALOX12 inh -22.6%, DT40 TDP1 no CPT 14.6µM* and TDP1 cell CPT 18.4µM*.
Screening COc1ccccc1-c1nn(CCC(=O)Nc2cccc(C(C)=O)c2)c2nc(C)cc(C)c12 returned ALOX12 inh inconclusive, DT40 TDP1 no CPT 16.4µM* and TDP1 cell CPT inconclusive.
For CCc1ccc(NS(=O)(=O)c2ccc(C(=O)N(C)C)s2)cc1 the results were ALOX12 inh -19.3%, DT40 TDP1 no CPT 14.6µM* and TDP1 cell CPT 18.4µM*.
Screening Cc1ncsc1CN1CCCCC1c1nc(CCOc2ccc(F)cc2)no1 (configuration not stated) returned ALOX12 inh 46.8%.
COC(=O)c1ccc(CSc2nc(C)nc3sc(C)c(C)c23)o1 was read as HT1080-NT tox 4.2%, IL1B secr inh 38.0, HT1080 IDH1KD tx inconclusive, ALOX12 inh 8.8%, DT40 TDP1 no CPT 10.3µM* and TDP1 cell CPT 14.6µM*.
Cc1ccc(NC(=O)COc2ccccc2)cc1Cl was read as HT1080-NT tox 21.2%, IL1B secr inh -50.8*, HT1080 IDH1KD tx 13.5%, DT40 TDP1 no CPT -28.8% and TDP1 cell CPT 29.6%.
For COc1ncccc1-c1cc(-c2ccccc2)nc2c(C)noc12 the results were ALOX12 inh 54.6%[176 µM].
